Data taken from PubChem BioAssay (Tox21).
A number with no mark means an inactive call. Inconclusive results are not listed. Entries that show only a call come without a potency. The source made the active and inactive calls. The call rests on the fitted dose curve.

Legend:
[1] = biological target: Acetylcholinesterase (Homo sapiens) (UniProt P22303); assay: Acetylcholinesterase (AChE) small molecule antagonists: colormetric cell-based qHTS assay (AID 1347395); further: nearly all actives have a fitted effect of over 30% in size
Sequence of Acetylcholinesterase (Homo sapiens) (P22303 whole entry, looked up): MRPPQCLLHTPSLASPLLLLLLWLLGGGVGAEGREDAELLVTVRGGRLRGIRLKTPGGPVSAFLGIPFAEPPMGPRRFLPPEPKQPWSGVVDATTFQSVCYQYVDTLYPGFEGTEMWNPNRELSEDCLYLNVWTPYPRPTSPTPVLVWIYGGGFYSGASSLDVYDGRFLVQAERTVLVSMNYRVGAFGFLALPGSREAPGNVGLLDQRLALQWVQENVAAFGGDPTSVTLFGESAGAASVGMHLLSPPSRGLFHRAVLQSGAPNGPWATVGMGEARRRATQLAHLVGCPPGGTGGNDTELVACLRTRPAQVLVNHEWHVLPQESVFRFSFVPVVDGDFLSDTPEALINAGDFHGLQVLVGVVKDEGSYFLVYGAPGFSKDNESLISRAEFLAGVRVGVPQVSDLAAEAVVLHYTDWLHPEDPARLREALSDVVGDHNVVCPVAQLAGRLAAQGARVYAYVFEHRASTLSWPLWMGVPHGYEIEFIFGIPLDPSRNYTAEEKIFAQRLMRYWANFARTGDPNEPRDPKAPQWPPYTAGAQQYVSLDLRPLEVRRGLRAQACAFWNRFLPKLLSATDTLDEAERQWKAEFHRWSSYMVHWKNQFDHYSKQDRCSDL
How it was run: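 SH-SY5Y cells; cpd 30 min 37 C; + DTNB/acetylthiocholine, 90 min 37 C; colorimetric thiocholine read; qHTS.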

[2] = biological target: Acetylcholinesterase (Homo sapiens) (UniProt P22303); assay: Acetylcholinesterase (AChE) small molecule antagonists: enzyme-based qHTS assay (AID 1347397); conditions: Potency: AChE enzyme activity inhibition; outcome: AChE enzyme activity inhibition; further: nearly all actives have a fitted effect of over 55% in size
How it was run: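 Human recombinant acetylcholinesterase; substrate acetylthiocholine; thiocholine quantified with DTNB (colorimetric). Compound preincubation 30 min RT; reaction 10 min RT.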

[3] = biological target: Acetylcholinesterase (Homo sapiens) (UniProt P22303); assay: Acetylcholinesterase (AChE) small molecule antagonists: fluorescence cell-based qHTS assay (AID 1347398); conditions: Potency: AChE activity; outcome: AChE activity; further: nearly all actives have a fitted effect of over 50% in size; further: potency means the concentration at half of the fitted maximal effect
How it was run: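 Thiocholine generated from acetylthiocholine by SH-SY5Y cell AChE is detected with Thiolite Green (Ex/Em 490/520 nm) after 40 min at room temperature, following 30 min compound pretreatment at 37 C.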

[4] = biological target: Acetylcholinesterase (Homo sapiens) (UniProt P22303); assay: Acetylcholinesterase (AChE) small molecule antagonists: enzyme-based qHTS assay with human liver microsomes (AID 1347399); conditions: Potency: qHTS inhibition; outcome: qHTS inhibition; further: nearly all actives have a fitted effect of over 60% in size
How it was run: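 Recombinant human AChE (50 mU/mL in the enzyme mix) and human liver microsomes (0.25 mg/mL final) were preincubated with compound and NADPH (0.25 mg/mL final) for 30 min at 37 C. Acetylthiocholine/DTNB was then added; thiocholine was read colorimetrically after 10 min at room temperature.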

SMILES | Potency [1] | Potency [2] | Potency [3] | Potency [4] | activity, negative = inhibition [1] | activity change, negative = inhibition [2] | activity change, negative = inhibition [4]
O=C1C(N(CO)C(=O)NCO)N(CO)C(=O)N1CO (configuration not stated) | inactive | inactive | inactive | inactive | – | – | –
CCCN(C1CCN(C(=O)C2CCNCC2)CC1)[C@@H]1CCc2ccc(OC)cc2C1 | inactive | inactive | inactive | inactive | – | – | –
Cc1ccc2oc(=O)ccc2c1 | inactive | inactive | inactive | inactive | – | – | –
Cc1ccc(C(C)(C)O)cc1 | inactive | inactive | inactive | inactive | – | – | –
O=C(c1ccccc1)c1ccc(O)c(O)c1O | inactive | inactive | inactive | inactive | – | – | –
O=C(c1ccc(O)cc1O)c1ccc(O)cc1O | inactive | inactive | inactive | inactive | – | – | –
O=S1(=O)c2cccc3cccc(c23)N1CCCN1CCN(c2ccc(F)cc2)CC1 | inactive | inactive | inactive | inactive | – | – | –
CC(C)=CCC1C(=O)N(c2ccccc2)N(c2ccccc2)C1=O | inactive | inactive | inactive | inactive | – | – | –
CN(C/C=C/C#CC(C)(C)C)Cc1cccc2ccccc12 | inactive | inactive | inactive | inactive | – | – | –
CCCCCCCCCCCC(=O)N(C)CC(=O)O | inactive | inactive | inactive | inactive | – | – | –
Nc1ncn([C@@H]2O[C@H](CO)[C@@H](O)[C@H]2O)c(=O)n1 | inactive | inactive | inactive | inactive | – | – | –
CC1(C)OC(=O)NC1=O | inactive | inactive | inactive | inactive | – | – | –
CC(=O)OCc1ccc2c(c1)OCO2 | inactive | inactive | inactive | inactive | – | – | –
CCCCCCC(O)CCCCCCCCCCC(=O)OC (configuration not stated) | inactive | inactive | inactive | inactive | – | – | –
CCCCC/C=C\C/C=C\CCCCCCCC(=O)O | inactive | inactive | inactive | inactive | – | – | –
C[C@]12CCC(=O)C=C1CC[C@H]1[C@@H]3CC[C@](O)(C(=O)CO)[C@@]3(C)C[C@H](O)[C@@]12F | inactive | inactive | inactive | inactive | – | – | –
CC(=O)OC(C)(C)C | inactive | inactive | inactive | inactive | – | – | –
CN(Cc1cnc2nc(N)nc(N)c2n1)c1ccc(C(=O)N[C@@H](CCC(=O)O)C(=O)O)cc1 | inactive | inactive | inactive | inactive | – | – | –
CC1(C)SC(C)(C)SC(C)(C)S1 | inactive | inactive | inactive | inactive | – | – | –
N[C@@H](Cc1c[nH]c2ccccc12)C(=O)O | inactive | inactive | inactive | inactive | – | – | –
CCO/C([O-])=N/c1c[n+](N2CCOCC2)no1 | inactive | inactive | inactive | inactive | – | – | –
Cc1ccc2ccccc2n1 | inactive | inactive | inactive | inactive | – | – | –

SMILES | Potency [1] | Potency [2] | Potency [3] | Potency [4] | activity, negative = inhibition [1] | activity change, negative = inhibition [2] | activity change, negative = inhibition [4]
COc1cc(C(=O)NS(=O)(=O)c2ccccc2C)ccc1Cc1cn(C)c2ccc(NC(=O)OC3CCCC3)cc12 | inactive | inactive | inactive | inactive | – | – | –
CC1CCCCC1 | inactive | inactive | inactive | inactive | – | – | –
COCCCN | inactive | inactive | inactive | inactive | – | – | –
OC1CCCC1 | inactive | inactive | inactive | inactive | – | – | –
CCCCCCCCCCCCS | inactive | inactive | inactive | inactive | – | – | –
C1COCCN1 | inactive | inactive | inactive | inactive | – | – | –
SCCc1cnccn1 | inactive | inactive | inactive | inactive | – | – | –
c1c[nH]cn1 | inactive | inactive | inactive | inactive | – | – | –
OCCOCCOCCO | inactive | inactive | inactive | inactive | – | – | –
O=C=NCC1CCCC(CN=C=O)C1 (configuration not stated) | inactive | inactive | inactive | inactive | – | – | –
CCC1COC(=O)O1 (configuration not stated) | inactive | inactive | inactive | inactive | – | – | –
Cc1cc(O)c2c(c1)C(=O)c1cccc(O)c1C2=O | inactive | inactive | inactive | inactive | – | – | –
C[Si](C)(C)Cl | inactive | inactive | inactive | inactive | – | – | –
CCCCCC(C)N (configuration not stated) | inactive | inactive | inactive | inactive | – | – | –
O=[N+]([O-])c1cccc(C(F)(F)F)c1 | inactive | inactive | inactive | inactive | – | – | –
CC1(C)CO[C@@H](CC(=O)O)CN1 | inactive | inactive | inactive | inactive | – | – | –
N[C@H](Cc1c[nH]c2ccccc12)C(=O)O | inactive | inactive | inactive | inactive | – | – | –
CCCCCCCCCC(=O)OCC | inactive | inactive | inactive | inactive | – | – | –
[O-][n+]1ccccc1SSc1cccc[n+]1[O-] | – | – | 12 µM (active) | – | -9.35% [at 23.6 µM] | -9.5% [at 23.6 µM] | -15.2% [at 23.6 µM]
CC1CC(O)CC(C)(C)C1 (configuration not stated) | inactive | inactive | inactive | inactive | – | – | –
Cc1ccc2ncccc2c1 | inactive | inactive | inactive | inactive | – | – | –
